Calls of active or inactive are those of the source. Rule for the calls: active = hit-call score of the fitted dose curve at least 0.9, where 1 is the maximum; inactive = score below 0.9.
Experiment: UKN4_HCS_LUHMES_neurite_outgrowth: University of Konstanz (UKN) Leist Lab Neurite Outgrowth Assay in human LUHMES cells (UKN4) (AID 2284206)
Details: actives raise or lower the signal
How it was run: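 After 24 h compound treatment beginning shortly after replating of 2-day-differentiated LUHMES cells, calcein-AM and H-33342 live staining allowed high-content imaging of neurite area and viability. Fitted bidirectionally against DMSO.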

| SMILES | AC50 | outcome |
| --- | --- | --- |
| C[n+]1ccc(-c2cc[n+](C)cc2)cc1 | 189 µM (active) | – |
| C/C(=C/C=C/[C@@H](C)C(=O)O)[C@H]1CN[C@H](C(=O)O)[C@H]1CC(=O)O | – | inactive |
| CP(=O)(O)CCC(N)C(=O)O (configuration not stated) | – | inactive |
| [O-][Cl+3]([O-])([O-])O | – | inactive |
| C[n+]1ccc(-c2ccccc2)cc1 | 2.69 µM (active) | – |
| CC(=O)[O-].CC(=O)[O-].O.O.O.[Pb+2] | – | inactive |

Experiment: IUF_NPC1b_proliferation_BrdU_72hr: Leibniz Research Institute for Environmental Medicine (IUF) 72-hour Neural Progenitor Cell Bromodeoxyuridine (BrdU) Proliferation Assay (NPC1b) (AID 2284207)
Details: not given
How it was run: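 Neural progenitor spheres of human fetal origin are treated for three days; BrdU added for the last 16 h is quantified by luminescence ELISA, with DMSO as baseline and EGF/FGF omission as positive control.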

| SMILES | outcome | AC50 |
| --- | --- | --- |
| C[n+]1ccc(-c2cc[n+](C)cc2)cc1 | inactive | – |
| C/C(=C/C=C/[C@@H](C)C(=O)O)[C@H]1CN[C@H](C(=O)O)[C@H]1CC(=O)O | inactive | – |
| CP(=O)(O)CCC(N)C(=O)O (configuration not stated) | inactive | – |
| [O-][Cl+3]([O-])([O-])O | – | 0.171 µM (active) |
| CCOP(=S)(OCC)SCS(=O)C(C)(C)C (configuration not stated) | – | 2.34 µM (active) |
| C[n+]1ccc(-c2ccccc2)cc1 | – | 4.54 µM (active) |
| Cn1nc(C(F)(F)F)c(CS(=O)(=O)C2=NOC(C)(C)C2)c1OC(F)F | inactive | – |
| CC1(C)C(C=C(Cl)c2ccc(Cl)cc2)C1C(=O)OC(C#N)c1ccc(F)c(Oc2ccccc2)c1 (configuration not stated) | inactive | – |
| CCOP(=O)(Oc1cnc(C(C)(C)C)nc1)OC(C)C (configuration not stated) | – | 2.63 µM (active) |
| CC1(C)[C@H](C=C(Cl)Cl)[C@H]1C(=O)OCc1c(F)c(F)cc(F)c1F | – | 0.897 µM (active) |
| CC(=O)[O-].CC(=O)[O-].O.O.O.[Pb+2] | inactive | – |
| CC1(C)C(C=C(Cl)Cl)C1C(=O)O[C@H](C#N)c1cccc(Oc2ccccc2)c1 (some centres not stated) | – | 12.8 µM (active) |
| CCOP(=O)(OCC)OC(Cl)C(Cl)(Cl)Cl (configuration not stated) | inactive | – |
| CCOP(=O)(OCC)SCSC(C)(C)C | inactive | – |
| CC1(C)[C@@H](C=C(Cl)Cl)[C@@H]1C(=O)O[C@@H](C#N)c1ccc(F)c(Oc2ccccc2)c1 | inactive | – |
| COP(=O)(OC)SCN1C(=O)c2ccccc2C1=O | – | 24.8 µM (active) |
| CC(=O)[O-].[Tl+] | – | 82.1 µM (active) |

Experiment: IUF_NPC1a_proliferation_area_72hr: Leibniz Research Institute for Environmental Medicine (IUF) 72-hour Neural Progenitor Cell Proliferation Area Assay (NPC1a) (AID 2284208)
Details: not given
How it was run: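 Proliferation is scored as sphere area gain in primary human fetal neural progenitors treated for 72 h in EGF/FGF-containing medium. Viability, LDH and BrdU readouts come from the same wells.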

| SMILES | outcome | AC50 |
| --- | --- | --- |
| C[n+]1ccc(-c2cc[n+](C)cc2)cc1 | inactive | – |
| C/C(=C/C=C/[C@@H](C)C(=O)O)[C@H]1CN[C@H](C(=O)O)[C@H]1CC(=O)O | inactive | – |
| CP(=O)(O)CCC(N)C(=O)O (configuration not stated) | inactive | – |
| [O-][Cl+3]([O-])([O-])O | inactive | – |
| CCOP(=S)(OCC)SCS(=O)C(C)(C)C (configuration not stated) | inactive | – |
| C[n+]1ccc(-c2ccccc2)cc1 | – | 18.7 µM (active) |
| Cn1nc(C(F)(F)F)c(CS(=O)(=O)C2=NOC(C)(C)C2)c1OC(F)F | – | 22.1 µM (active) |
| CC1(C)C(C=C(Cl)c2ccc(Cl)cc2)C1C(=O)OC(C#N)c1ccc(F)c(Oc2ccccc2)c1 (configuration not stated) | inactive | – |
| CCOP(=O)(Oc1cnc(C(C)(C)C)nc1)OC(C)C (configuration not stated) | inactive | – |
| CC1(C)[C@H](C=C(Cl)Cl)[C@H]1C(=O)OCc1c(F)c(F)cc(F)c1F | inactive | – |
| CC(=O)[O-].CC(=O)[O-].O.O.O.[Pb+2] | inactive | – |
| CC1(C)C(C=C(Cl)Cl)C1C(=O)O[C@H](C#N)c1cccc(Oc2ccccc2)c1 (some centres not stated) | inactive | – |
| CCOP(=O)(OCC)OC(Cl)C(Cl)(Cl)Cl (configuration not stated) | inactive | – |
| CCOP(=O)(OCC)SCSC(C)(C)C | inactive | – |
| CC1(C)[C@@H](C=C(Cl)Cl)[C@@H]1C(=O)O[C@@H](C#N)c1ccc(F)c(Oc2ccccc2)c1 | inactive | – |
| COP(=O)(OC)SCN1C(=O)c2ccccc2C1=O | inactive | – |
| CC(=O)[O-].[Tl+] | – | 76.8 µM (active) |

Experiment: IUF_NPC1_viability_72hr: Viability Assessment at 72 hours in the Leibniz Research Institute for Environmental Medicine (IUF) Neural Progenitor Cell Proliferation Assay (NPC1) (AID 2284209)
Details: not given
How it was run: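 Viability was measured by resazurin-to-resorufin fluorescence (alamar blue) after 72 h of continuous exposure without compound renewal. Each well held one hNPC sphere (gestational week 16-19 fetal cortex, 0.25-0.35 mm) cultured in EGF/FGF proliferation medium at 37C and pH 7.2-7.6.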

| SMILES | outcome |
| --- | --- |
| C[n+]1ccc(-c2cc[n+](C)cc2)cc1 | inactive |
| C/C(=C/C=C/[C@@H](C)C(=O)O)[C@H]1CN[C@H](C(=O)O)[C@H]1CC(=O)O | inactive |
| CP(=O)(O)CCC(N)C(=O)O (configuration not stated) | inactive |
| [O-][Cl+3]([O-])([O-])O | inactive |
| CCOP(=S)(OCC)SCS(=O)C(C)(C)C (configuration not stated) | inactive |
| C[n+]1ccc(-c2ccccc2)cc1 | inactive |
| Cn1nc(C(F)(F)F)c(CS(=O)(=O)C2=NOC(C)(C)C2)c1OC(F)F | inactive |
| CC1(C)C(C=C(Cl)c2ccc(Cl)cc2)C1C(=O)OC(C#N)c1ccc(F)c(Oc2ccccc2)c1 (configuration not stated) | inactive |
| CCOP(=O)(Oc1cnc(C(C)(C)C)nc1)OC(C)C (configuration not stated) | inactive |
| CC1(C)[C@H](C=C(Cl)Cl)[C@H]1C(=O)OCc1c(F)c(F)cc(F)c1F | inactive |
| CC(=O)[O-].CC(=O)[O-].O.O.O.[Pb+2] | inactive |
| CC1(C)C(C=C(Cl)Cl)C1C(=O)O[C@H](C#N)c1cccc(Oc2ccccc2)c1 (some centres not stated) | inactive |
| CCOP(=O)(OCC)OC(Cl)C(Cl)(Cl)Cl (configuration not stated) | inactive |
| CCOP(=O)(OCC)SCSC(C)(C)C | inactive |
| CC1(C)[C@@H](C=C(Cl)Cl)[C@@H]1C(=O)O[C@@H](C#N)c1ccc(F)c(Oc2ccccc2)c1 | inactive |
| COP(=O)(OC)SCN1C(=O)c2ccccc2C1=O | inactive |
| CC(=O)[O-].[Tl+] | inactive |

Experiment: CCTE_Mundy_HCI_Cortical_Synap_Neur_Matur_NeuriteSpotCountPerNeuriteLength: CCTE's Synaptogenesis and Neurite Maturation Assay in rat cortical cells for Neurite Spot Count per Neurite Length, Mundy Lab (AID 2284210)
Details: not given
How it was run: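 Neurite-associated synapse density (synaptophysin puncta per unit neurite length) is measured by fluorescence high-content imaging in rat cortical cultures treated from DIV 7 and fixed at DIV 12, with DMSO as negative control.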

| SMILES | outcome | AC50 |
| --- | --- | --- |
| C[n+]1ccc(-c2cc[n+](C)cc2)cc1 | inactive | – |
| CCOP(=S)(OCC)SCS(=O)C(C)(C)C (configuration not stated) | inactive | – |
| O=C(O)CNCP(=O)(O)O | inactive | – |
| C#CCN(C)[C@H](C)Cc1ccccc1 | inactive | – |
| Cn1nc(C(F)(F)F)c(CS(=O)(=O)C2=NOC(C)(C)C2)c1OC(F)F | inactive | – |
| CC1(C)C(C=C(Cl)c2ccc(Cl)cc2)C1C(=O)OC(C#N)c1ccc(F)c(Oc2ccccc2)c1 (configuration not stated) | inactive | – |
| CCOP(=O)(Oc1cnc(C(C)(C)C)nc1)OC(C)C (configuration not stated) | inactive | – |
| CC1(C)[C@H](C=C(Cl)Cl)[C@H]1C(=O)OCc1c(F)c(F)cc(F)c1F | – | 12.9 µM (active) |
| CC(=O)[O-].CC(=O)[O-].O.O.O.[Pb+2] | inactive | – |
| CC1(C)C(C=C(Cl)Cl)C1C(=O)O[C@H](C#N)c1cccc(Oc2ccccc2)c1 (some centres not stated) | – | 15.6 µM (active) |
| CCOP(=O)(OCC)OC(Cl)C(Cl)(Cl)Cl (configuration not stated) | – | 49.6 µM (active) |
| CCOP(=O)(OCC)SCSC(C)(C)C | inactive | – |
| CC1(C)[C@@H](C=C(Cl)Cl)[C@@H]1C(=O)O[C@@H](C#N)c1ccc(F)c(Oc2ccccc2)c1 | inactive | – |
| COP(=O)(OC)SCN1C(=O)c2ccccc2C1=O | inactive | – |
| CC(=O)[O-].[Tl+] | – | 35.1 µM (active) |

Source: PubChem BioAssay (EPA / NIEHS)
